# Several values for one entry are separate records, joined by “and”; a condition that tells them apart may be missing. Equal entries are not always repeated. Compounds without any hit were thinned out: in the full panel of roughly 83,000, 20% have a hit.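 96-well plates, one dose, 48 hours. Percent growth reported; active if below 10.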 Values without a mark were called inactive. Activity calls are given as the source filed them.
# Tested on: MDA-MB-468 breast
# Assay: NCI-60 one-dose screen, 48 h (100 = growth as untreated, 0 = no growth, -100 = all killed)
# Conditions: 10 µM unless noted
row,SMILES,growth
1,O=S(=O)(NCCCNc1nccc(-c2c(-c3ccc(F)c(O)c3)nc3sccn23)n1)c1ccc(F)cc1,-0.153% (active)
2,Nc1c(C(=O)Nc2cccc(Cl)c2)sc2nc3c(cc12)C(O)CCC3 (stereo not given),39.5%
3,O=C1c2ccccc2C(=O)c2c1ccc(C(Br)Br)c2[N+](=O)[O-],-66.5% (active)
4,O=C(/C=C/c1cccc2ccccc12)c1ccc(NC(=O)c2ccccc2CN2C(=O)c3ccccc3C2=O)cc1,51.3%
5,CCOC(=O)c1ccc(N=Cc2sc(=O)[nH]c2O)cc1,98.6%
6,COc1cc(/C=C2\CCC/C(=C\c3cc(CN4CCCCC4)c(O)c(OC)c3)C2=O)cc(CN2CCCCC2)c1O,80.4%
7,CCCCCCC1(/C=N/NC(N)=O)NC(=O)NC1=O (stereo not given),92.1%
8,CCOC(=O)c1c(Nc2ccccc2)nn2c(-c3ccc(Br)cc3)ccnc12,67.5%
9,O=C1/C(=C/c2ccccc2[N+](=O)[O-])COc2ccc(O)c(O)c21,-58% (active)
10,COC(=O)/C(CCC=C(C)C)=C1\[C@@H](OC(C)=O)C[C@@]2(C)[C@H]1C[C@@H](O)[C@H]1[C@@]3(C)CC[C@H](NCc4ccccc4)[C@@H](C)[C@@H]3CC[C@@]12C,76.8%
11,N#Cc1c(-c2cccc(Cl)c2)cc(-c2cccc(Cl)c2)[nH]c1=O,73.2%
12,CCOC(=O)NC(C)C,96.4%
13,CN(CCC(=O)c1ccccc1)CCC(=O)c1ccccc1,73.4%
14,CC(=O)N1N=C(c2ccc(Cl)cc2)CC1c1sc(Cl)nc1Cl (stereo not given),74.9%
15,Oc1ccccc1C=Nc1ccccc1N=Cc1ccccc1O.[Cu+2],47.5%
16,C=CCn1c(SCC(=O)Nc2ccc(C(=O)/C=C/c3cc(OC)c(OC)c(OC)c3)cc2)nnc1-c1ccc(OC)cc1,-26.5% (active)
17,O=c1oc2ccc(F)cc2c(=O)n1-c1ccc(F)cc1F,-4.2% (active)
18,COc1cc(CNC(=O)C2CSC3(C)c4ccccc4C(=O)N23)cc(OC)c1OC (stereo not given),89.6%
19,O=C1/C(=C2\SC(=S)N(C3CC3)C2=O)SC(=S)N1C1CC1,88.7%
20,COc1ccc(C2CC(c3cccc(Nc4ccncc4)c3)=NN2c2ccc(Cl)cc2)cc1 (stereo not given),45.3%

row,SMILES,growth
1,COc1cc(-c2nnc(SCc3ccc(O)c4ncccc34)n2-c2ccccc2)cc(OC)c1OC,-10.1% (active)
2,Nc1ncnc2c1ncn2C1CC(O)C(CO)O1 (stereo not given),113% and 99.9%
3,Cn1c(=O)c2[nH]c(NN)nc2n(C)c1=O,122%
4,Cc1cc(C)cc(Nc2ccc([N+](=O)[O-])c(NCCN3CCOCC3)n2)c1,20.8%
5,COc1ccc(-c2cn3c(ccc4ccccc43)n2)cc1,108%
6,COc1ccc2c(c1)OC13Oc4cc(OC)ccc4C=C1CCCCC3=C2,95.6%
7,Clc1ccc(C2=NN[C@H](c3cn(-c4ccccc4)nc3-c3ccccc3)C2)cc1,57.1%
8,Cn1cnc2c(N3CCN(C(=O)OCc4ccc5c(Cl)cc(Cl)c(O)c5n4)CC3)nc(Cl)nc21,72.5%
9,CC(=O)[C@@]1(O)CC[C@H]2[C@@H]3CC[C@@H]4CC(=O)CC[C@]4(C)[C@H]3[C@@H](O)C[C@@]21C,94.6%
10,CC1=C(C)C(=O)C(Nc2ccc3c(c2)OCCO3)=C(Br)C1=O,28.1%
11,CN(C)CCCNc1nn2c(=O)c3ccccc3nc2c2ccccc12,53.4%
12,Cc1ccc([P+](Cc2ccccc2)(c2ccccc2)c2ccccc2)cc1,-13.5% (active)
13,COC(=O)[C@@H](Cc1c[nH]c2ccccc12)NC(=O)/C=C/c1ccccc1,19.6%
14,CN1C(=O)N(C)C2(c3ccccc3)n3c(s/c(=C\c4ccccc4)c3=O)=NNC12c1ccccc1 (stereo not given),80.8%
15,COc1cc(NC(=O)c2sc3nc4c(cc3c2N)C(O)CCC4)cc(OC)c1 (stereo not given),54%
16,C#C[C@]1(O)CC[C@H]2[C@@H]3CC=C4c5sc(Nc6nc(C)cc(OC)n6)nc5CC[C@]4(C)[C@H]3CC[C@@]21C,63.1%
17,Cc1ccc(NS(=O)(=O)c2ccc(-c3cnc(C4CC4)o3)cc2)cc1,-0.814% (active)
18,O=Cc1c[nH]c2ccc(NC(=O)OCc3ccccc3)cc12,109%
19,C=COC(=O)CCCCCCCCC,100%
20,C=CCn1c(SCC(=O)Nc2ccc(C(=O)/C=C/c3ccc(Br)cc3)cc2)nnc1-c1c[nH]c2ccccc12,85.8%

# From PubChem BioAssay (NCI)
